Experimental data taken from PubChem BioAssay (Tox21).
Calls of active or inactive are those of the source. Entries that show only a call come without a potency. Calls come from the whole dose curve; as a rule, active = well fitted curve in the direction sought with a large enough effect in the repeat runs; inconclusive = weak or mixed curves; inactive = flat fitted curve, though single readings scatter.

Experiment: qHTS assay to test for compound auto fluorescence at 535 nm (green) in HepG2 cells (AID 720675)
Conditions: green autofluorescence 485/535 nm, 1 h; series mostly up to 91.3 µM
Source text: National Center for Advancing Translational Sciences [NCATS]
NIH Chemical Genomics Center [NCGC]
U.S. Environmental Protection Agency [EPA]
National Institutes of Environmental Health Sciences [NIEHS]
National Toxicology Program [NTP]
U.S. Food and Drug Administration [FDA]
Compound auto fluorescence often interferes with screening of the compound library against various biological targets and signaling pathways. Some of these compounds may have fluorophoric properties. Such properties may interfere with the assay outputs resulting in false positives and/or negatives. To decrease such complications and ensure the compound activities are relevant in terms of biological response, the Tox21 10K compound library was screened for auto fluorescence.
From the fluorophores used as reporter signals in our screening assays, the auto fluorescence equivalencies of compounds against three fluorophores have been evaluated: Triamterene, Fluorescein and Rose Bengal sodium for blue, green and red fluorescence, respectively. The fluorescence intensities were measured using Excitation/Emission wavelengths at 405/460nm, 485/535nm and 540/590nm for blue, green and red labels, respectively. This assay includes the green fluorescence data.
Tox21 Assay Protocol Summary:
2,000 HepG2 cells in 5 uL of culture medium (MEM containing 10% FBS) per well were dispensed into black wall/clear bottom 1536-well plates using a Multidrop Combi Dispenser (ThermoFisher Scientific, Waltham, MA). The assay plates were incubated overnight at 37 C to allow cell attachment to the well bottom, followed by the transfer of 23 nL compound or DMSO vehicle by a pintool work station (Kalypsys , San Diego, CA). After the assay plates were incubated for 1 hr at 37 C and 5% CO2, fluorescence intensities in the assay plates were measured by an Envision (PerkinElmer, Shelton, CT) plate reader using three labels for measuring blue, green and red fluorescence at […] 460, 535 and 590 nm respectively.

Compound	Potency	fluorescence, % of fluorescein control
CC(=O)[O-].CC(=O)[O-].O.O.O.[Pb+2]	inactive	
[F][Sn]([c]1ccccc1)([c]1ccccc1)[c]1ccccc1	inactive	
CCCCn1cc[n+](C)c1 (tested in a mixture with another compound)	inactive	
O=NN(CCO)CCO	inactive	
CCOP(=O)(Sc1ccccc1)Sc1ccccc1	inactive	
CCCCn1cc[n+](C)c1.[Cl][Fe-]([Cl])([Cl])[Cl]	inactive	
O=S1(=O)OCC2C(CO1)C1(Cl)C(Cl)=C(Cl)C2(Cl)C1(Cl)Cl (stereo not given)	inactive	
Clc1ccc(C(Cl)(Cl)Cl)cc1Cl	inactive	
C[C@H]1[C@H](c2ccc(Cl)cc2)SC(=O)N1C(=O)NC1CCCCC1	inactive	
CCc1cccc(C)c1N(C(=O)CCl)[C@@H](C)COC	inactive	
BrCC(Br)(Br)Br	inactive	
CN1C(=O)[C@@H](NC(=O)c2cc3ccccc3[nH]2)N=C(c2ccccc2)c2ccccc21	inactive	
Clc1c(Cl)c(Cl)c(Cl)c(Cl)c1Cl		-0.0433% [at 3.72 µM] (inactive)
ClC1(Cl)C2(Cl)C3(Cl)C4(Cl)C(Cl)(Cl)C5(Cl)C3(Cl)C1(Cl)C5(Cl)C24Cl (stereo not given)	inactive	
NC(=O)C(Cl)Cl	inactive	
NC1CCC(CC2CCC(N)CC2)CC1 (stereo not given)	inactive	
CCC(C)c1cccc(C(C)CC)c1O (stereo not given)	inactive	
CSC1=N[C@@](C)(c2ccccc2)C(=O)N1Nc1ccccc1	inactive	
CCNS(=O)(=O)C(F)(F)C(F)(F)C(F)(F)C(F)(F)C(F)(F)C(F)(F)C(F)(F)C(F)(F)F	inactive	
Cc1nn(-c2cc(NS(C)(=O)=O)c(Cl)cc2Cl)c(=O)n1C(F)F	inactive	

Compound	Potency	fluorescence, % of fluorescein control
c1ccc2c(c1)cc1ccc3cccc4ccc2c1c34	inactive	
ClC(Cl)C(Cl)(Cl)Cl	inactive	
Brc1ccc(Oc2ccc(Br)cc2Br)c(Br)c1	inactive	
O=Cc1ccccc1	inactive	
[O-][Cl+3]([O-])([O-])O	inactive	
CC(=O)[O-].CC(=O)[O-].[Co+2]	inactive	
Nc1c(Cl)c(Cl)c(Cl)c(Cl)c1Cl	inactive	
CC(C)C(Nc1ccc(C(F)(F)F)cc1Cl)C(=O)OC(C#N)c1cccc(Oc2ccccc2)c1 (stereo not given)	inactive	
CCCCON=O	inactive	
CCCCc1ccccc1	inactive	
O=S1OCC2C(CO1)C1(Cl)C(Cl)=C(Cl)C2(Cl)C1(Cl)Cl (stereo not given)	inactive	
N#Cc1c2ccccc2cc2ccccc12	inactive	
CO/N=C(/C1=NOCCO1)c1ccccc1Oc1ncnc(Oc2ccccc2Cl)c1F	inactive	
CN=C=O	inactive	
CCC1(CC)C(=O)N=C(O)NC1=O	inactive	
CN1CCc2cc(Cl)c(O)cc2[C@H]2c3ccccc3CC[C@@H]21	inactive	
[O]=[Cr][O][Cr]=[O]	inactive	
CCN(CC)C(=O)N[C@@H]1C=C2c3cccc4[nH]cc(c34)C[C@@H]2N(C)C1	inactive	
CCC[CH2][Sn]([CH2]CCC)([CH2]CCC)[CH2]CCC	inactive	
CNC(=O)/C=C(\C)OP(=O)(OC)OC	inactive	
